{
  "source": "PubChem BioAssay (NCATS)",
  "note": "Unmarked numbers belong to inactive results. Results filed as inconclusive are left out. Active and inactive are the calls of the source. Unless noted, the call rests on the fitted dose curve.",
  "data": [
    {"test_system": "HIV-1 nucleocapsid protein NCp7 (binding to TG oligonucleotide)", "experiment": "HIV Nucleocapsid (AID 346; call rule not given here;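 further: potency means the concentration at half of the fitted maximal effect; potency is for inhibitors that block NC binding and lower polarization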)", "conditions": "HIV-1 NC / fluorescein-TGTGTGTG probe, fluorescence polarization", "outline": "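10 nM TG4xF probe with 100 nM nucleocapsid protein in high-salt Hepes pH 7.5 (250mM NaCl) containing 1uM ZnCl2 and reducing agents. Compound inhibition of binding was read as fluorescein polarization after 1 hr at room temperature.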", "units": {"Potency": "µM"}, "values": [
      {"smiles": "Cc1nc2cnc(N3CCNCC3)nc2n(C)c1=O", "Potency": "> 20"},
      {"smiles": "CC(C)NC(=O)N1CCC2(CCNCC2)CC1", "Potency": "> 20"},
      {"smiles": "CN1CC[C@@]2(CCCN(C(=O)c3ccco3)C2)C1", "Potency": "> 20"},
      {"smiles": "c1cc(CN2CCC3(CCNCC3)CC2)ccn1", "Potency": "> 20"},
      {"smiles": "N#Cc1ccc(CN2CCC3(CC2)CCN(C(=O)Oc2ccccc2)CC3)cc1", "Potency": "> 20"}
    ]},
    {"target": "Lysosomal acid glucosylceramidase (Homo sapiens) (UniProt P04062)", "sequence (P04062 whole entry, looked up)": "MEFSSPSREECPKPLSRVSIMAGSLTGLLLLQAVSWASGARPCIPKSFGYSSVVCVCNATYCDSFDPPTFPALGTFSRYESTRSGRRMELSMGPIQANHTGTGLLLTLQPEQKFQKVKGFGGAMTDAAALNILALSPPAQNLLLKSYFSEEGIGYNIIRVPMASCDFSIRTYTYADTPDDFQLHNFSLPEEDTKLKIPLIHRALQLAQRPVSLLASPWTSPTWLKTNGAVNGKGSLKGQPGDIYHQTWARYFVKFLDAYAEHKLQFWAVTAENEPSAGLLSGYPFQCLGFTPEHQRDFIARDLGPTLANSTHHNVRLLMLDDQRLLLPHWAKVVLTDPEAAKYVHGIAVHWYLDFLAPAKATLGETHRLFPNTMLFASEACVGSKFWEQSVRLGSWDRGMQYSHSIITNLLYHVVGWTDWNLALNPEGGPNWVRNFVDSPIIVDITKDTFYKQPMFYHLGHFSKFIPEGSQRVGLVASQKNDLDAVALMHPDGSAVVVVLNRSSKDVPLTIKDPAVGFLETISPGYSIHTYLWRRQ", "experiment": "Glucocerebrosidase-p2 (AID 348; in the data active means potency below about 10 µM; further: potency means the concentration at half of the fitted maximal effect)", "conditions": "purified GBA, blue fluorogenic substrate, 40 min", "outline": "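Compounds titrated from 0.6 nM upwards against 0.2 nM enzyme in pH 5.9 citric acid/KH2PO4, taurocholate, tween-20; blue fluorogenic substrate 80 uM, 40 min room temperature, stopped and read Ex 365/Em 440 for AC50.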", "units": {"Potency": "µM"}, "values": [
      {"smiles": "O=C(O)CNCP(=O)(O)O", "Potency": "> 11.4"},
      {"smiles": "Cc1nc2cnc(N3CCNCC3)nc2n(C)c1=O", "Potency": "> 11.4"},
      {"smiles": "C[N+]1([O-])[C@@H]2CC(OC(=O)[C@@H](CO)c3ccccc3)C[C@@H]1[C@H]1O[C@H]12", "note": "(stereo partly drawn)", "Potency": "> 11.4"},
      {"smiles": "CN1CC[C@@]2(CCCN(C(=O)c3ccco3)C2)C1", "Potency": "> 11.4"},
      {"smiles": "c1cc(CN2CCC3(CCNCC3)CC2)ccn1", "Potency": "> 11.4"},
      {"smiles": "CC(C)CN1CC2(CCN(C(=O)c3ccncc3)CC2)C1", "Potency": "> 11.4"},
      {"smiles": "N#Cc1ccc(CN2CC[C@@]3(CCCNC3)C2)cc1", "Potency": "> 11.4"},
      {"smiles": "O=C(Oc1ccccc1)N1CCC2(CCCN(C(c3ccccc3)c3ccccc3)C2)CC1", "Potency": "> 11.4"},
      {"smiles": "c1ccc(N2CCC3(CCNCC3)CC2)cc1", "Potency": "> 11.4"}
    ]},
    {"test_system": "not listed separately", "experiment": "AP1 Signaling Pathway (AID 357; active means well fitted curve in either direction with a large enough effect, not every such curve was filed as active; further: on the % scale 0 is the no-effect control and ±100 the full control effect)", "conditions": "ME-180 AP-1-bla reporter, EGF-induced, beta-lactamase ratio, 5 h; series mostly up to 17.2 µM", "outline": "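Cells are seeded overnight, exposed to compound titrations and an EC50 level of EGF for 5 hours at 37 °C, then loaded with CCF4 dye for 2.5 hours. Beta-lactamase activity under the AP-1 element is read as a blue/green ratio.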", "values": [
      {"smiles": "O=C(O)CNCP(=O)(O)O", "outcome": "inactive"},
      {"smiles": "Cc1nc2cnc(N3CCNCC3)nc2n(C)c1=O", "outcome": "inactive"},
      {"smiles": "C[N+]1([O-])[C@@H]2CC(OC(=O)[C@@H](CO)c3ccccc3)C[C@@H]1[C@H]1O[C@H]12", "note": "(stereo partly drawn)", "outcome": "inactive"},
      {"smiles": "CC(C)NC(=O)N1CCC2(CCNCC2)CC1", "outcome": "inactive"},
      {"smiles": "CN1CC[C@@]2(CCCN(C(=O)c3ccco3)C2)C1", "outcome": "inactive"},
      {"smiles": "c1cc(CN2CCC3(CCNCC3)CC2)ccn1", "outcome": "inactive"},
      {"smiles": "Clc1ccc(CS[C@@H](Cn2ccnc2)c2ccc(Cl)cc2Cl)cc1", "outcome": "inactive"},
      {"smiles": "CC(C)CN1CC2(CCN(C(=O)c3ccncc3)CC2)C1", "outcome": "inactive"},
      {"smiles": "CCNC[C@H](O)c1cccc(O)c1", "outcome": "inactive"},
      {"smiles": "N#Cc1ccc(CN2CC[C@@]3(CCCNC3)C2)cc1", "outcome": "inactive"},
      {"smiles": "N#Cc1ccc(CN2CCC3(CC2)CCN(C(=O)Oc2ccccc2)CC3)cc1", "outcome": "inactive"},
      {"smiles": "c1ccc(N2CCC3(CCNCC3)CC2)cc1", "outcome": "inactive"},
      {"smiles": "COc1ccc2c(c1O)-c1c(OC)c(OC)cc3c1[C@H](C2)N(C)CC3", "outcome": "inactive"}
    ]},
    {"target": "Cytochrome P450 1A2 (Homo sapiens) (UniProt P05177)", "sequence (P05177 whole entry, looked up)": "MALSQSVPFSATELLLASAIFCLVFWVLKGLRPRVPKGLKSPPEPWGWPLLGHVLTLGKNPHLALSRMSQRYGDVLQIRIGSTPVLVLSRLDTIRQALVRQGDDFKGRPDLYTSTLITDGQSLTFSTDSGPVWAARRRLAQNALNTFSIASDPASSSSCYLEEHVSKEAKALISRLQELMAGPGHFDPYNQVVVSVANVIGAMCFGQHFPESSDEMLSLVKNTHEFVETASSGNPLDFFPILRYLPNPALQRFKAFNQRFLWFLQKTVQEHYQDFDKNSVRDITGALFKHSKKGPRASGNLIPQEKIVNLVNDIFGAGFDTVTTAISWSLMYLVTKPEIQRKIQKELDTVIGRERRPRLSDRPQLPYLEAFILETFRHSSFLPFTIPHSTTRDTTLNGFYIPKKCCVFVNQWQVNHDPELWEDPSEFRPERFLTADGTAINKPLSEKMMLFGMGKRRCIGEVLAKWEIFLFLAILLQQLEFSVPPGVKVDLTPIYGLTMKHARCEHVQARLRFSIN", "experiment": "p450-cyp1a2 (AID 410); further: potency means the concentration at half of the fitted maximal effect", "conditions": "recombinant CYP1A2, luciferin-ME demethylation, luminescence; series mostly up to 25.6 µM", "outline": "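Inhibition was calculated relative to 57 uM furafylline (full inhibition). The reaction used human CYP1A2 at 20nM with Luciferin-ME at its Km, 100uM, driven by an NADPH-regenerating system for 60 min at room temperature.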", "values": [
      {"smiles": "CN1CC[C@@]2(CCCN(C(=O)c3ccco3)C2)C1", "Potency": "inactive"},
      {"smiles": "c1cc(CN2CCC3(CCNCC3)CC2)ccn1", "Potency": "inactive"},
      {"smiles": "CC(C)CN1CC2(CCN(C(=O)c3ccncc3)CC2)C1", "Potency": "inactive"},
      {"smiles": "CCNC[C@H](O)c1cccc(O)c1", "Potency": "inactive"},
      {"smiles": "N#Cc1ccc(CN2CCC3(CC2)CCN(C(=O)Oc2ccccc2)CC3)cc1", "Potency": "inactive"},
      {"smiles": "O=C(Oc1ccccc1)N1CCC2(CCCN(C(c3ccccc3)c3ccccc3)C2)CC1", "Potency": "inactive"},
      {"smiles": "COc1ccc2c(c1O)-c1c(OC)c(OC)cc3c1[C@H](C2)N(C)CC3", "Potency": "10 µM (active)"}
    ]},
    {"test_system": "not listed separately", "experiment": "Cell Viability - BJ (AID 421);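 further: potency means the concentration at half of the fitted maximal effect; cells exposed to compound for 40 hours at 37 °C before readout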", "conditions": "BJ fibroblast viability, qHTS", "outline": "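Cytotoxicity in human BJ foreskin fibroblasts is scored as loss of cellular ATP after a 40-hour exposure, measured by luciferase luminescence. Controls are DMSO and 100 uM tamoxifen.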", "values": [
      {"smiles": "O=C(O)COc1ccc(Cl)cc1Cl", "Potency": "> 92 µM"},
      {"smiles": "ClC1=C(Cl)C2(Cl)C3C4C=CC(C4)C3C1(Cl)C2(Cl)Cl", "note": "(stereo not drawn)", "Potency": "> 92 µM"},
      {"smiles": "O=S1OCC2C(CO1)C1(Cl)C(Cl)=C(Cl)C2(Cl)C1(Cl)Cl", "note": "(stereo not drawn)", "Potency": "> 92 µM"},
      {"smiles": "c1ccc(N=Nc2ccccc2)cc1", "Potency": "> 92 µM"},
      {"smiles": "CCOCN(C(=O)CCl)c1c(C)cccc1CC", "Potency": "22.8 µM (active)"},
      {"smiles": "CNC(=O)O/N=C/C(C)(C)SC", "Potency": "> 92 µM"},
      {"smiles": "CCNc1nc(Cl)nc(NC(C)C)n1", "Potency": "> 92 µM"},
      {"smiles": "C=CCc1ccc(OC)cc1", "Potency": "> 92 µM"},
      {"smiles": "ClC1=C(Cl)C2(Cl)C3C4CC(C5OC45)C3C1(Cl)C2(Cl)Cl", "note": "(stereo not drawn)", "Potency": "> 92 µM"},
      {"smiles": "ClC(Cl)=C(c1ccc(Cl)cc1)c1ccc(Cl)cc1", "Potency": "> 92 µM"},
      {"smiles": "C/C=C/c1ccc2c(c1)OCO2", "Potency": "> 92 µM"},
      {"smiles": "C=CCc1ccc2c(c1)OCO2", "Potency": "> 92 µM"},
      {"smiles": "COP(=S)(OC)Oc1ccc([N+](=O)[O-])cc1", "Potency": "> 92 µM"}
    ]},
    {"test_system": "not listed separately", "experiment": "Cell Viability - Jurkat (AID 426;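 active means dose-dependent loss of cell ATP signal giving a full or clear fitted curve, ranked by lower potency value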;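 further: potency means the concentration at half of the fitted maximal effect; cells exposed to compound for 40 hours at 37 °C before ATP read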)", "conditions": "qHTS", "outline": "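Seed 5000 Jurkat E6-1 cells/well; add compound; incubate 40 hr at 37 °C; add CellTiter-Glo; wait 20 min at room temperature; read luminescence. Fit concentration-response with Hill equation for AC50.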", "values": [
      {"smiles": "O=C(O)COc1ccc(Cl)cc1Cl", "Potency": "> 92 µM"},
      {"smiles": "c1ccc(N=Nc2ccccc2)cc1", "Potency": "47.9 µM (active)"},
      {"smiles": "CCOCN(C(=O)CCl)c1c(C)cccc1CC", "Potency": "32 µM (active)"},
      {"smiles": "CNC(=O)O/N=C/C(C)(C)SC", "Potency": "> 92 µM"},
      {"smiles": "CCNc1nc(Cl)nc(NC(C)C)n1", "Potency": "> 92 µM"},
      {"smiles": "C=CCc1ccc(OC)cc1", "Potency": "> 92 µM"},
      {"smiles": "ClC(Cl)=C(c1ccc(Cl)cc1)c1ccc(Cl)cc1", "Potency": "> 92 µM"},
      {"smiles": "CCc1cccc(CC)c1N(COC)C(=O)CCl", "Potency": "54 µM (active)"},
      {"smiles": "C/C=C/c1ccc2c(c1)OCO2", "Potency": "> 92 µM"},
      {"smiles": "C=CCc1ccc2c(c1)OCO2", "Potency": "> 92 µM"},
      {"smiles": "COP(=S)(OC)Oc1ccc([N+](=O)[O-])cc1", "Potency": "> 92 µM"}
    ]},
    {"test_system": "not listed separately", "experiment": "Cell Viability - Hek293 (AID 427;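 active means compounds whose dose-response curve shows a full or clear partial loss of cell viability, called from curve shape rather than a numeric limit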;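 further: potency means the concentration at half of the fitted maximal effect; cells exposed to compound for 40 hours at 37 °C before reading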)", "conditions": "qHTS", "outline": "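qHTS, human embryonic kidney (adenovirus-transformed) cells; 40 hr cpd, 37 °C; CellTiter-Glo ATP luminescence. Norm: DMSO = 0, 100 uM tamoxifen = 100% inhibition. Hill-fit AC50.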", "units": {"Potency": "µM"}, "values": [
      {"smiles": "c1ccc(N=Nc2ccccc2)cc1", "Potency": "> 92"},
      {"smiles": "CCNc1nc(Cl)nc(NC(C)C)n1", "Potency": "> 92"},
      {"smiles": "ClC1=C(Cl)C2(Cl)C3C4CC(C5OC45)C3C1(Cl)C2(Cl)Cl", "note": "(stereo not drawn)", "Potency": "> 92"},
      {"smiles": "C=CCc1ccc2c(c1)OCO2", "Potency": "> 92"},
      {"smiles": "COP(=S)(OC)Oc1ccc([N+](=O)[O-])cc1", "Potency": "> 92"}
    ]}
  ]
}
